# Hits are enriched below; roughly 21% of the tested compounds scored in any of these assays.
# DT40 TDP1 CPT: qHTS for Inhibitors of human tyrosyl-DNA phosphodiesterase 1 (TDP1): qHTS in cells in presence of CPT; Potency, µM (titrated, usually from 46.2 µM), most hits filed as inhibitors; actives 12% (n = 420,000); chicken DT40 Tdp1-/-;hTDP1 cells + 20 nM CPT, ATP luminescence, 48 h; note: nearly all actives have a fitted effect of over 55% in size
#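 Chicken DT40 Tdp1-/- cells stably complemented with human TDP1 were seeded at 400 cells/well in medium containing 20 nM camptothecin, exposed to pin-transferred compounds, and grown at 37 °C for at least 48 hr. Viability was read as ATP luminescence.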
# DT40 TDP1 no CPT: qHTS for Inhibitors of human tyrosyl-DNA phosphodiesterase 1 (TDP1): qHTS in cells in absence of CPT. Potency, µM (top dose mostly 46.2 µM), usual class: inhibitors. DT40 Tdp1-/- hTDP1 cells, no CPT, ATP luminescence, 48 h. actives 15% (n = 420,000); note: nearly all actives have a fitted effect of over 55% in size
#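 Camptothecin absent (DMSO only). Human TDP1-complemented DT40 knockout cells, 400 cells/well, 37 °C for minimum 48 hr; ATP measured via CellTiter-Glo, 30 min dark incubation, luminescence.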
# IL1B secr inh: qHTS for Inhibitors of Inflammasome Signaling: IL-1-beta AlphaLISA Primary Screen; THP-1 LPS/ATP IL-1B secretion, AlphaLISA, 16 h; stronger effect = lower value; activity change, % at 57.5 µM; actives 4.7% (n = 360,000); in the data active = activity change below about -50%; inconclusive = mostly about -30% to -49%
#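 Secreted IL-1B measured by AlphaLISA bead assay after 16 h compound exposure of THP-1 cells; compounds (final up to 57.5 uM) added 1 h before LPS (250 ng/mL) and ATP (1.25 mM) stimulation; lower signal means less secretion.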
# RORg inh: qHTS for inhibitors of ROR gamma transcriptional activity; Drosophila S2 Gal4-RORgamma UAS-luciferase reporter, 20 h; Potency, µM (titrated, usually from 53.6 µM), actives largely listed as inhibitors; actives 5.4% (n = 310,000); AID 2551, 2010; note: nearly all actives have a fitted effect of over 60% in size
# Target sequence (P51450 whole entry, looked up, the tested form may be a part): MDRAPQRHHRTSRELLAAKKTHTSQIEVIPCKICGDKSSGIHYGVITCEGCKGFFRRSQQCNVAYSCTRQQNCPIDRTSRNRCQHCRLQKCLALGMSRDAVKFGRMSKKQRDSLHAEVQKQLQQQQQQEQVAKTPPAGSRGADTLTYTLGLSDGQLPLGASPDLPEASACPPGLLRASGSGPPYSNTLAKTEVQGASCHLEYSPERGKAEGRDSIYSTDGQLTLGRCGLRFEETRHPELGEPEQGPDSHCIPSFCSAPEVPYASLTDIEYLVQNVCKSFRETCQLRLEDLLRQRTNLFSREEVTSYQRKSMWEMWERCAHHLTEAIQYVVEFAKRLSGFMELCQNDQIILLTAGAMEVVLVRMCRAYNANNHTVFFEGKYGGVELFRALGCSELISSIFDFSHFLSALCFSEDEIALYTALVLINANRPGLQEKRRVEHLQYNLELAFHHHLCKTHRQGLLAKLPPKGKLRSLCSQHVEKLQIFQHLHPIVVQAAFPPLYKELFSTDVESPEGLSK
#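 A Gal4/UAS one-hybrid system in insect cells: metallothionein-promoter Gal4–ROR gamma fusion plus Photinus luciferase reporter. Copper sulfate 700 uM final, 20 hr ambient incubation, luminescent detection after 10 min with reagent.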
# VP16 counter: VP16 counterscreen qHTS for inhibitors of ROR gamma transcriptional activity. Drosophila S2 Gal4-VP16 UAS-luciferase, luminescence, 20 h. Potency, µM (highest dose often 53.6 µM), usual class: inhibitors. actives 3.5% (n = 310,000). AID 2546, 2010;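 note: Gal4-VP16 expression switched on by copper sulfate through the metallothionein promoter; nearly all actives have a fitted effect of over 50% in size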
# ELG1 repair inh: qHTS screen for small molecules that inhibit ELG1-dependent DNA repair in human embryonic kidney (HEK293T) cells expressing luciferase-tagged ELG1; AID 504467, 2011; Potency, µM (highest dose often 46.1 µM), most hits filed as inhibitors; actives 2.3% (n = 330,000); HEK293T ELG1-luciferase reporter, luminescence, 16 h; DNA damage induced by 5-fluorouridine; note: nearly all actives have a fitted effect of over 55% in size
#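 HEK293T cells expressing luciferase-tagged ELG1 (2,000/well) received 5-Fluorouridine plus compound or DMSO for 16 hr at 37 °C. Luciferase was read by ONE-Glo luminescence after 30 min at room temperature.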
# Numbers stand for hits; 0 = inactive; ? = inconclusive; - = no result shown; [ ] = remark or other dose. Unless noted, calls come from the whole dose curve; as a rule, active = well fitted curve in the direction sought with a large enough effect; inconclusive = small, poorly fitted or top-dose-only effect, or another doubt; inactive = no such curve, though single readings can be large; an effect the other way counts as inactive or inconclusive.
SMILES,DT40 TDP1 CPT,DT40 TDP1 no CPT,IL1B secr inh,RORg inh,VP16 counter,ELG1 repair inh
O=C(Cn1c(=O)nc(-c2ccccc2)c2ccccc21)Nc1cccc(C(F)(F)F)c1,0,0,-,-,-,-
O=S(=O)(c1ccccc1)c1nc(-c2cccc(Cl)c2)oc1N1CCOCC1,?,18.4µM,0,0,0,0
CCOc1ccc(N(CC)S(=O)(=O)N2CCCC(C(=O)NCc3ccccc3Cl)C2)cc1 (stereo not drawn),21µM,21µM,-,-,-,-
O=C(COc1ccc(Nc2ccccc2)cc1)Nc1ccncc1,?,16.4µM,?,-,-,18.3µM
Cc1[nH]nc(Nc2ccccc2)c1[N+](=O)[O-],0,0,0,0,0,?
CN(C)c1ccc(NC(=O)Cn2cc(S(=O)(=O)Cc3ccccc3Cl)c3ccccc32)cc1,?,8.2µM,-,-,-,-
O=C(NCCCO)c1cc2c(cn1)[nH]c1ccccc12,0,0,?,0,0,?
O=C(Nc1ccc(Cl)cc1)Nc1ccccc1CC[N+](=O)[O-],13µM,?,0,0,0,0
CCCCc1ccc(NC(=S)NCCc2ccc(F)cc2)cc1,?,?,-110,2.2µM,5.6µM,0
O=C(Nc1ccc2c(c1)OCCO2)C(c1ccccc1)n1c(=O)c(-c2cc3ccccc3[nH]2)nc2ccccc21 (stereo not drawn),?,?,0,-,-,-
COc1ccc(CCN(C)C(=O)CSc2nc3ccccc3c(=O)n2CC2CCCO2)cc1OC (stereo not drawn),?,?,0,-,-,-
COc1ccc(NC(=S)NC(=O)C2CCC2)cc1,0,0,?,8.91µM,11.2µM,?
COc1ccc(/C=C/C(=O)Nc2cccc(N3CCOCC3)c2)cc1OC,?,0,0,?,0,?
COc1ccc(-c2cc(C(=O)Nc3ccc(NC(C)=O)cc3)[nH]n2)c(C)c1,?,0,0,-,-,-
O=C(CC(=O)c1ccccc1)CS(=O)(=O)c1ccccc1,?,?,0,-,-,-
CC(=O)N(C)c1ccc(NC(=O)Nc2ccc(C)c(C)c2)cc1,?,18µM,?,0,0,0
COc1cc(OC)cc(C(=O)NC(=S)Nc2nnn(C)n2)c1,0,0,0,?,25µM,0
COc1ccc(C(=O)NNC2CC(=O)N(Cc3ccccc3)C2=O)cc1OC (stereo not drawn),0,0,0,0,0,0
CC1(C(=O)Nc2cnc3ccccc3c2)CCN1C(=O)c1ccccc1CCc1ccccc1 (stereo not drawn),?,?,0,-,-,-
COc1cc(C(=S)N2CCOCC2)ccc1OC(=O)/C=C/c1ccco1,0,0,0,?,17.8µM,0
CC1=NCCN1S(=O)(=O)c1cc([N+](=O)[O-])ccc1Cl,0,0,0,0,0,0
C[C@@H]1C[C@@H]2OC(=O)[C@]3(C)[C@H]2[C@@H](OC3(C)O)[C@]2(C)C(=O)C=C[C@H]12 (stereo partly drawn),18µM,?,-90,0,0,0
COc1ccc(S(=O)(=O)NCCSc2nnnn2-c2ccccc2)cc1OC,16µM,23µM,-,-,-,-
CCC[C@H](NC(=O)[C@H](Cc1ccc(O[S+](=O)([O-])O)cc1)NC(=O)OC(C)(C)C)C(=O)NCC(=O)N[C@@H](Cc1c[nH]c2ccccc12)C(=O)N[C@@H](CCC)C(=O)N[C@@H](CC(=O)OCCc1ccccc1)C(=O)O,-,-,-,0,0,-
Nc1c(C(=O)Nc2ccc(C(F)(F)F)cc2)sc2nc(-c3cccs3)ccc12,0,0,-,-,-,-
SMILES,DT40 TDP1 CPT,DT40 TDP1 no CPT,IL1B secr inh,RORg inh,VP16 counter,ELG1 repair inh
CN1CCN(C(=O)C2CCN(S(=O)(=O)c3ccc4c(c3)oc(=O)n4C)CC2)CC1,0,0,0,0,0,0
CC(=O)Cc1nsc(NC(=O)c2ccc(-c3cccc(Cl)c3)o2)n1,16µM,16µM,0,0,0,0
Cc1cc(OC(C)C)nc(NCc2ccccc2)n1,?,13µM,0,0,0,0
O=C1NC[C@@H](CCCCN2C[C@H](Cc3ccc(O)cc3)N(CC3CCCCC3)C(=O)C2=O)N(CCC2CCCCC2)C1=O,0,0,0,-,-,-
COc1ccc(CCNc2ncnc3onc(C)c23)c(OC)c1,1.2µM,0.52µM,-,-,-,-
Cc1cccc(NC(=O)c2cc(-c3cc(C)cc(C)c3O)n[nH]2)c1,?,?,-54.5,0,0,0
COc1ccc(NC(=O)/C(Cl)=C(/Cl)S(=O)Cc2ccccc2)cn1 (stereo not drawn),0.021µM,0.018µM,-103,1µM,1.1µM,8.2µM
COc1cc([N+](=O)[O-])cc(/C=N/NC(=O)Cn2nccc2C)c1O,?,?,0,3.55µM,?,0
Cc1ccc(C(=O)NCCC2=CCCCC2)cc1S(=O)(=O)N1CCOCC1,?,?,0,-,-,?
Brc1ccccc1OCCN1CCCC1,0,0,0,-,-,-
O=C(CSc1nc(-c2ccccc2)c(-c2ccccc2)[nH]1)NCc1ccco1,?,?,0,10µM,?,0
Cc1cccc(NS(=O)(=O)c2ccc3c(c2)Cc2cc(S(=O)(=O)Nc4cccc(C)c4C)ccc2-3)c1C,6.5µM,5.2µM,0,0,0,0
CCC(C)n1c(SCc2ccc(C(C)(C)C)cc2)nc2ccsc2c1=O (stereo not drawn),13µM,13µM,-,-,-,-
O=C(Nc1ccc(F)c(F)c1)c1ccc(F)c(S(=O)(=O)N2CCC3(CC2)OCCO3)c1,16.4µM,13µM,-59.9,0,?,7.3µM
Cc1ccc(CNC(=O)C2CCN(C(=O)N3CC(C)Oc4ccc(Cl)cc43)CC2)cc1 (stereo not drawn),?,18µM,-,-,-,-
CCOC1=C2[C@@H](CN(S(=O)(=O)c3ccc(C)cc3)[C@H]2c2cccc3ccccc23)[C@H]2C(=O)NC(=O)[C@H]2C1,?,?,0,-,-,-
Cc1ccc(NC(=O)c2nc[nH]c2C(=O)N2CCc3ccccc3C2)cc1,0,0,0,-,-,0
CCCCNC(=O)C(c1ccc(OCC(=O)OC)c(C(=O)OC)c1)N(Cc1ccccn1)C(=O)CCCCCN1C(=O)NC(c2ccc(-c3ccccc3)cc2)C(C(=O)OCc2ccccc2)=C1C (stereo not drawn),-,-,-,0,0,-
CC(=O)C1=C(C)NC(SCC(=O)c2cc(Cl)ccc2Cl)=C(C#N)C1c1ccco1 (stereo not drawn),?,?,?,6.3µM,3.5µM,?
Cc1cccc(NC(=O)c2oc3ccc(S(=O)(=O)N(C)C4CCCCC4)cc3c2C)c1C,10.3µM,8.2µM,-,-,-,-
O=C(O)C1C2C=CC(O2)C1C(=O)Nc1cccc(C(F)(F)F)c1 (stereo not drawn),0,0,0,0,0,0
COC(=O)C1=C(C)NC(C)=C(C(=O)OCC2CCCO2)C1c1cccc(Cl)c1 (stereo not drawn),0,?,0,0,0,0
CN(C)c1ccc(C2CCc3ccccc3N2C(=O)c2ccccc2)cc1 (stereo not drawn),11µM,7.9µM,-,-,-,-
Cc1ccccc1C(=O)N1CCN(c2ccc(NC(=O)c3ccco3)cc2Cl)CC1,14.6µM,9.2µM,-88.9,?,6.31µM,2.06µM
COc1ccccc1-c1cc(C(=O)N2CCCC2)no1,0,0,0,0,0,?
O=C(c1[nH]c(C(F)(F)F)nc1-c1ccccc1)N1CCN(Cc2c(F)cccc2Cl)CC1,0,0,0,-,-,-
